This is an account of results in PubChem BioAssay (Tox21).

A short description of experiment [1]: Nuclear factor erythroid 2-related factor 2/antioxidant responsive element (Nrf2/ARE) small molecule agonists: luciferase reporter gene qHTS assay in human keratinocytes (AID 1919969). Note: nearly all actives have a fitted effect of over 35% in size. Note: potency is the fitted concentration of half-maximal effect. For orientation: Reporter assays use an easily measured gene product as a stand-in for the process of interest.
Experiment [2] addresses Gonadotropin-releasing hormone receptor (Homo sapiens) (UniProt P30968). As to the kind of experiment: Human gonadotropin-releasing hormone receptor (GnRHR) small molecule agonists, calcium flux assay in GnRHR-HEK293 cells (AID 1920063). Note: nearly all actives have a fitted effect of over 35% in size. In outline: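 Compounds dissolved in DMSO are pin-transferred onto dye-loaded GnRHR-HEK293 cells, which were seeded 18 h before at 37 C/5% CO2. Calcium signal is read as fluorescence intensity at 1 s intervals for 3 min.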
For orientation: Calcium flux is commonly read through the fluorescence of an indicator in the cells.

The target in experiment [3] is KiSS-1 receptor (Homo sapiens) (UniProt Q969F8). As to the kind of experiment: Human kisspeptin (KISS1R) small molecule agonists, calcium flux assay in KISS1R-HEK293 cells (AID 1920064; active = well fitted activation curve with a large enough effect in the repeat runs). The procedure, abridged: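 Cell line: HEK293, stable human KISS1R. Dye loading 1 h at 37 C after 18 h culture. Read: kinetic fluorescence, 480/540 nm, 3 min at 1 s intervals.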
The nature of experiment [4]: G protein-coupled receptor (GPCR) small molecule agonists, calcium flux assay: HEK293 wild type cell line counter screen (AID 1920065). The procedure, abridged: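 Tox21 10K compounds, 15 concentrations each in triplicate, pin-transferred in DMSO onto dye-loaded cells; kinetic read at 480/540 nm for 3 min, 1 s intervals.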
Experiment [5] can be described thus: p53 small molecule agonists, cell-based qHTS assay with human liver microsomes (AID 1963577). In outline:
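p53RE-bla cells, 4,000/well, compound added after 5 h, with human liver microsomes 0.5 mg/mL and NADPH 0.5 mg/mL final; 16 h at 37 C, then LiveBLAzer 2 h RT, fluorescence.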
On the technique in general: In qHTS, concentration-response curves come from the screen itself.

Experiment [6] can be described thus: p53 small molecule agonists, cell-based qHTS assay with rat liver microsomes (AID 1963578). In outline: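 p53RE-bla cells, 4,000/well, pre-incubated 5 h, then given compounds plus rat liver microsomes (0.5 mg/mL final) and NADPH (0.5 mg/mL final). Incubation 16 h at 37 C; beta-lactamase reporter read by LiveBLAzer fluorescence after 2 h at room temperature.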

Experiment [7] can be described thus: p53 small molecule agonists, cell-based qHTS assay: qHTS cell viability counter screen (AID 1963581). Note: nearly all actives have a fitted effect of over 45% in size. The procedure, abridged:
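ATP content measured by luminescence in HCT-116 p53RE-bla cells treated 16 h at 37 C, same wells as the reporter screen.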

Experiment [8] can be described thus: p53 small molecule agonists, cell-based qHTS assay (AID 1963582; active = well fitted activation curve with a large enough effect in the signal ratio in the repeat runs, not every such curve was filed as active; the % refers to the signal ratio). In outline: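 16 h compound exposure (37 C) of p53 response element–bla cells, preceded by 5 h recovery at 37 C/5% CO2; read-out via LiveBLAzer B/G FRET substrate, 2 h RT, fluorescence intensity.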
The target of experiment [9] is 5-hydroxytryptamine receptor 2A (Homo sapiens) (UniProt P28223). As to the kind of experiment: 5-hydroxytryptamine receptor 2A (HTR2A) small molecule antagonists, cell-based qHTS assay (AID 1963586). Note: nearly all actives have a fitted effect of over 45% in size. In outline: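 CHO cells stably expressing human HTR2A were plated for 18 h at 37 C, then loaded with calcium dye for 1 h. Compounds were preincubated 5 min at room temperature before DOI (4 nM solution) was added. Kinetic fluorescence was read for 3 min.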

For experiment [10] the target is unchanged. The experiment in a line: 5-hydroxytryptamine receptor 2A (HTR2A) small molecule agonists, cell-based qHTS assay (AID 1963587). Note: nearly all actives have a fitted effect of over 30% in size. In outline: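 HTR2A-CHO cells, plated 18 h at 37 C/5% CO2, dye-loaded 1 h at 37 C; compounds in DMSO added by pin tool (agonist mode). Intracellular calcium flux read as kinetic fluorescence on FDSS over 2 min at 1 s intervals.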

Experiment [11] concerns the target Muscarinic acetylcholine receptor M1 (Homo sapiens) (UniProt P11229). The experiment in a line: Cholinergic receptor muscarinic 1 (CHRM1) small molecule antagonists, cell-based qHTS assay (AID 1963588). Note: nearly all actives have a fitted effect of over 40% in size. The procedure, abridged:
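Compounds were tested at 15 concentrations in three independent runs. Dye-loaded CHRM1-CHO cells were exposed 5 min at room temperature before stimulation by acetylcholine added at 50nM. Intracellular calcium was read kinetically on FDSS for 3 min.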

Experiment [12] has the same target. The experiment in a line: Cholinergic receptor muscarinic 1 (CHRM1) small molecule agonists, cell-based qHTS assay (AID 1963589). Note: nearly all actives have a fitted effect of over 35% in size. In outline:
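Homogeneous fluorescence calcium flux, agonist mode. Human M1-expressing CHO cells; compound dosed at 15 concentrations, three independent runs; signal sampled every 1 sec.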

A short description of experiment [13]: cAMP Responsive Elements (CRE) small molecule agonists, cell-based qHTS assay (AID 1963590). In outline: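 HEK 293T cells stably bearing CRE-bla were plated at 2,000 cells per well and rested 18 h. Compounds, positive controls or DMSO were added for 3 h at 37 C. LiveBLAzer B/G substrate was then loaded for 2 h at room temperature.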
The nature of experiment [14]: cAMP Responsive Elements (CRE) small molecule antagonists, cell-based qHTS assay (AID 1963591; active = well fitted inhibition curve with a large enough effect in the signal ratio in the repeat runs, not every such curve was filed as active; the % refers to the signal ratio). The procedure, abridged:
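First, CRE-bla HEK293T cells settled 18 h at 37 C. Next, compound and 0.25 uM final NKH477 were applied for 3 h. Last, LiveBLAzer B/G substrate was loaded for 2 h at room temperature.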

Experiment [15] addresses Beta-2 adrenergic receptor (Homo sapiens) (UniProt P07550). The experiment in a line: Adrenergic beta2 receptor (ADRB2) small molecule antagonists, cell-based qHTS assay (AID 1963592). Note: series mostly up to about 92 µM; nearly all actives have a fitted effect of over 50% in size. In outline:
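Assay format: CHO-ADRB2 cells, 18-20hr seeding at 37C/5% CO2, then compound plus 1nM isoproterenol agonist mix for 0.5hr RT. Homogeneous time-resolved fluorescence cAMP detection after 1hr, expressed as 665/615 nm ratio.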

Experiment [16] has as its target D(2) dopamine receptor (Homo sapiens) (UniProt P14416). As to the kind of experiment: Dopamine D2 receptor (DRD2) small molecule agonists, cell-based qHTS assay (AID 1963594). Note: nearly all actives have a fitted effect of over 35% in size. In outline:
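HEK293 cells stably expressing DRD2 were cultured 24 h at 37 C, then given Ro20-1724 (0.1 mM final) and compounds for 10 min at room temperature. NKH477 (200nM) was then added for 30 min. cAMP was read by HTRF.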

Experiment [17] has the same target. The experiment in a line: Dopamine D2 receptor (DRD2) small molecule antagonists, cell-based qHTS assay (AID 1963595; active = well fitted inhibition curve with a large enough effect in the signal ratio in the repeat runs, with a control signal flat; the % refers to the signal ratio; note: potency is the fitted concentration of half-maximal effect). In outline:
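Antagonism was scored as restored cAMP in HEK293-DRD2 cells. These cells were stimulated with 200 nM NKH477 and 12 nM quinpirole for 30 min at room temperature, in the presence of 0.1 mM Ro20-1724.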

Experiment [18] in a line: p53 small molecule agonists, cell-based qHTS assay with rat liver microsomes: qHTS cell viability counter screen (AID 1963580). Note: nearly all actives have a fitted effect of over 45% in size. In outline:
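Counter screen for cytotoxicity under metabolic activation: rat liver microsomes and NADPH, 0.5 mg/mL final each, added with compounds to p53RE-bla HCT-116 cells; 16 h at 37 C, then ATP luminescence read.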

In experiment [19] the target is Beta-2 adrenergic receptor (Homo sapiens) (UniProt P07550). As to the kind of experiment: Adrenergic beta2 receptor (ADRB2) small molecule agonists, cell-based qHTS assay (AID 1963593).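 Note: CHO cells stably overexpressing human ADRB2.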 In outline:
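CHO cells stably over-expressing ADRB2 were plated overnight at 37C, then dosed with compounds plus a stimulation mix containing 100uM IBMX and 25uM Ro-20-1724 for 0.5hr at room temperature. cAMP was measured by HTRF competition, 1hr.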

Experiment [20] can be described thus: p53 small molecule agonists, cell-based qHTS assay with human liver microsomes: qHTS cell viability counter screen (AID 1963579). Note: nearly all actives have a fitted effect of over 45% in size. In outline:
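p53RE-bla cells, 4,000/well, dosed 5 hours after plating, with human liver microsomes (0.5 mg/mL final) plus NADPH (0.5 mg/mL final), 16 hours at 37 C. Viability read as CellTiter-Glo luminescence after 30 min at room temperature.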

A number with no mark means an inactive call. Inconclusive results are not listed. Activity calls are given as the source filed them. Unless noted, calls come from the whole dose curve.

Chain of Gonadotropin-releasing hormone receptor (Homo sapiens) (P30968 whole entry, looked up): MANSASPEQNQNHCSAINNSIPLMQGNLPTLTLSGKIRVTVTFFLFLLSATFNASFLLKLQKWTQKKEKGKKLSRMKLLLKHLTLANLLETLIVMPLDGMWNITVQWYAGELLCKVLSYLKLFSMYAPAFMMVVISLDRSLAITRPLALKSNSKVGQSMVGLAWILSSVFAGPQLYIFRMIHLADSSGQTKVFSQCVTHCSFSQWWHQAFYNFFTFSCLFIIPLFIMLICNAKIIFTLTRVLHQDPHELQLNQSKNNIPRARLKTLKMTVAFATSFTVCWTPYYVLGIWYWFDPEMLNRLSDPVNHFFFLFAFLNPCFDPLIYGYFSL
Chain of D(2) dopamine receptor (Homo sapiens) (P14416 whole entry, looked up): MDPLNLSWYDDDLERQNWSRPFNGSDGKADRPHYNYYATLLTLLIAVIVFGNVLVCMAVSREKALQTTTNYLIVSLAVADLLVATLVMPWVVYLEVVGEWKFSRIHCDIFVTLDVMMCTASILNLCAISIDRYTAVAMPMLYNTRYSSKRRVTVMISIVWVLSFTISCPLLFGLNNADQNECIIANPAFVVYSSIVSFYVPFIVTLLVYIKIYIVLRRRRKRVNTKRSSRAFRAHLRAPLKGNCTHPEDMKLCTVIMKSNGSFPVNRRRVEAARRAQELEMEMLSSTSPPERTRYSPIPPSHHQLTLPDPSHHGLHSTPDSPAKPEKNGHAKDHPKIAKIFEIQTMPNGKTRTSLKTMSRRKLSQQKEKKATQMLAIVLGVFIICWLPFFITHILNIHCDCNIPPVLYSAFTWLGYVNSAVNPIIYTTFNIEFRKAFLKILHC
Chain of Muscarinic acetylcholine receptor M1 (Homo sapiens) (P11229 whole entry, looked up): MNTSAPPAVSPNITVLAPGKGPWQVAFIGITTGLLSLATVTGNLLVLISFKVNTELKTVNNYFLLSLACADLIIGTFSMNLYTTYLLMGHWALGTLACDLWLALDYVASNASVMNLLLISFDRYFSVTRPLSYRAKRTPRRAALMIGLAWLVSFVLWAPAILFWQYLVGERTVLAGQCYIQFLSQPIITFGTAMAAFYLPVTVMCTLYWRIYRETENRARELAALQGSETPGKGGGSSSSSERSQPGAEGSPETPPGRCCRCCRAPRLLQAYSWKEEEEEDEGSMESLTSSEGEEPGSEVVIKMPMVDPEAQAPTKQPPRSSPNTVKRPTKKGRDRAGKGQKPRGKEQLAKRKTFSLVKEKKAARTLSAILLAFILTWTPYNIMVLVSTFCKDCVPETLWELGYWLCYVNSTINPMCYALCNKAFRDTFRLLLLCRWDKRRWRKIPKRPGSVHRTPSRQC
Chain of KiSS-1 receptor (Homo sapiens) (Q969F8 whole entry, looked up): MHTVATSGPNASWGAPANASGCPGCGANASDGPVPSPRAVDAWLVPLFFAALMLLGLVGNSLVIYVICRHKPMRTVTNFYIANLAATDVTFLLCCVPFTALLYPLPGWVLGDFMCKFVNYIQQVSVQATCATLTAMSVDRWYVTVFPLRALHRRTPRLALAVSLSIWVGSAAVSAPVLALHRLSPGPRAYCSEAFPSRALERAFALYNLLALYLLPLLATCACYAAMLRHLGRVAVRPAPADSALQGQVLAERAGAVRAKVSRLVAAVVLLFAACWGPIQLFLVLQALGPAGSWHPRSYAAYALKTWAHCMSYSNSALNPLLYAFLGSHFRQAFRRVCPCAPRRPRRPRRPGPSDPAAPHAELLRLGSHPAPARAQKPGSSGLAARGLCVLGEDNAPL
Chain of 5-hydroxytryptamine receptor 2A (Homo sapiens) (P28223 whole entry, looked up): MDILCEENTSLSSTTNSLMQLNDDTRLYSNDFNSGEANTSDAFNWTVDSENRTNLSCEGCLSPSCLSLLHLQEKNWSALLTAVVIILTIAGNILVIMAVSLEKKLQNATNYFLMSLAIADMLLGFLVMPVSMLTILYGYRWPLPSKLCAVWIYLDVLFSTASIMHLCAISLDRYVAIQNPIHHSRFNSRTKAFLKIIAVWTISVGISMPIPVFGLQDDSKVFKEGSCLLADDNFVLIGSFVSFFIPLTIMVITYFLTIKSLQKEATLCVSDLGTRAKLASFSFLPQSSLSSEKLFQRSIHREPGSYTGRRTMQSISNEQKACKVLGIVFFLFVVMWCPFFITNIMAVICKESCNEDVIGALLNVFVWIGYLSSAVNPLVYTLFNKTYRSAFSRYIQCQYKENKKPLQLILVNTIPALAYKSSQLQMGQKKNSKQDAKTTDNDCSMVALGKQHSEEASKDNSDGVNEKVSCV
Chain of Beta-2 adrenergic receptor (Homo sapiens) (P07550 whole entry, looked up): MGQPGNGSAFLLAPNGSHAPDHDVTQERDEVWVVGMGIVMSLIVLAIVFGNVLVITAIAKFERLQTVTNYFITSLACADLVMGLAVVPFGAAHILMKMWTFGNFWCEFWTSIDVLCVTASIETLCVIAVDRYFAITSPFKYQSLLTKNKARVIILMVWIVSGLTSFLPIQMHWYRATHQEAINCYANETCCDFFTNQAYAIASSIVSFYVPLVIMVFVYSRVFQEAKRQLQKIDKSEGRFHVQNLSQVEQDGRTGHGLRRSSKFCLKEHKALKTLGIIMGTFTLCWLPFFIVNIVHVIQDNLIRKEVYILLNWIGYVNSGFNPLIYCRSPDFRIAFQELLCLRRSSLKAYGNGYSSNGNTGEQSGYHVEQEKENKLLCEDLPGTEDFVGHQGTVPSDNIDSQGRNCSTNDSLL

In the case of `CCCC(C)C=O` (stereo not drawn), the Potency result in experiment [1], in experiment [2], in [5], in experiment [6], in experiment [7] and in experiment [8] was “inactive” in each case. Also, the Potency entry in [9], in experiment [10], in experiment [11], in experiment [12], in experiment [13] and in experiment [14] was “inactive” each time. Further, the Potency result in [15], in experiment [16] and in experiment [17] was “inactive” each time. The result in [3] and in [4] was inactive.

Turning to `Clc1nnc(Cl)c2ccccc12`, the Potency in [1] was 6.08 µM (active). Further, the Potency entry in experiment [2], in [5], in experiment [6], in [18], in [7] and in experiment [8] was “inactive” throughout. The Potency entry in experiment [9], in [11], in experiment [12], in [14], in experiment [15] and in [16] was “inactive” each time. Also, the outcome in experiment [3] and in experiment [4] was inactive.

In the case of `O=C(O)Cc1ccccc1Oc1ccc(Cl)cc1Cl`, the Potency result in [1], in experiment [2], in experiment [5], in [6], in experiment [18] and in experiment [7] was “inactive” each time. Moreover, the Potency result in [10], in experiment [11], in experiment [12], in [15], in [19] and in experiment [16] was “inactive” throughout. The Potency entry in experiment [17] was “inactive”. For the same compound, the outcome in experiment [3] and in experiment [4] was inactive.

Take `CCN(CC)CCNC(=O)c1cc(S(C)(=O)=O)ccc1OC`: the Potency result in [1], in experiment [2], in experiment [6], in experiment [20], in experiment [7] and in [13] was “inactive” throughout. Moreover, the Potency result in [14], in [15], in [19] and in experiment [16] was “inactive” throughout. Also, the outcome in [3] and in experiment [4] was inactive. In addition, the Potency in [17] was 15 µM (active).

As to `CN(C)[C@@H]1C(=O)C(C(=O)NCN2CCCC2)=C(O)[C@@]2(O)C(=O)C3=C(O)c4c(O)cccc4[C@@](C)(O)C3C[C@@H]12` (stereo partly drawn), the Potency entry in experiment [1], in [2], in experiment [5], in [6], in [8] and in experiment [9] was “inactive” each time. The Potency result in [10], in experiment [11], in experiment [13], in experiment [14], in experiment [15] and in experiment [16] was “inactive” in each case. Further, the Potency entry in [17] is “inactive”. The outcome in [3] and in [4] was inactive.

On to `OC(CCN1CCCCC1)(c1ccccc1)c1ccccc1`, for which the Potency entry in experiment [1], in experiment [2], in [5], in experiment [20], in experiment [18] and in experiment [7] was “inactive” throughout. The Potency result in [8], in experiment [9], in experiment [10], in experiment [12], in experiment [13] and in experiment [14] was “inactive” throughout. The Potency result in experiment [15], in experiment [16] and in experiment [17] was “inactive” each time. Moreover, the result in [3] and in [4] was inactive.

Turning to `C[C@@H](CN1CC(=O)NC(=O)C1)N1CC(=O)NC(=O)C1`, the Potency entry in experiment [2], in experiment [5], in experiment [6], in [20], in [18] and in experiment [7] was “inactive” each time. Further, the Potency result in experiment [8], in [9], in experiment [10], in experiment [11], in experiment [12] and in experiment [13] was “inactive” in each case. Moreover, the Potency entry in experiment [16] and in experiment [17] was “inactive” each time. For the same compound, the result in experiment [3] and in [4] was inactive.
